Hits are enriched below; roughly 12% of the tested compounds scored in any of these assays.
AMA1 RON2 block – AMA1-RON2 (P. falciparum) interaction inhibition; 360,000 tested, 0.2% active; AlphaScreen AMA1-biotinylated RON2 peptide binding; AID 720542; Potency, µM (highest dose often 58.2 µM), inactives show at the top dose activity change, negative = inhibition, actives largely listed as inhibitors;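 further: 0% = vehicle wells and -100% = peptide control; nearly all actives have a fitted effect of over 45% in size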
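AMA1 (3D7) with his tag at 25 nM final met compounds first, then biotinylated RON2 peptide at 25 nM; detection used donor plus acceptor beads, 10 µg/mL apiece, read by AlphaScreen after 30 min at room temperature.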
NS1 function inh – influenza NS1 inhibition | 270,000 tested, 0.4% active | Potency, µM (doses to about 46.1 µM), for the others: top-dose activity, positive = more growth | AID 2326; calls by dose curve; further: actives are rising curves; nearly all actives have a fitted effect of over 50% in size
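A cell-based growth assay was used: compounds that relieve NS1-induced slow growth of budding yeast raise OD600. Assay medium was yeast nitrogen base with ammonium sulphate and -URA supplement, pH 6.0, with 2% galactose.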
Pf growth 96h – P. falciparum growth inhibition at 96 hour, primary screen for plastid delayed-death inhibitors | P. falciparum luciferase reporter growth, 96 h | Potency, µM (titrated, usually from 28.7 µM), inactives show top-dose activity change, negative = inhibition, actives largely listed as inhibitors | 320,000 tested, 6.9% active | AID 504834; further: on the % scale 0 is the no-effect control and ±100 the full control effect
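P. falciparum expressing integrated firefly luciferase, in erythrocytes at 2% hematocrit, 0.05% parasitemia, incubated with compounds 96 h at 37 C, 5% CO2. Growth inhibition read as loss of luminescence; two-generation exposure targets delayed-death apicoplast inhibitors.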
HCV inhibitor – HCV inhibition; Huh7.5.1 HCVcc-Cre infection, luciferase reporter, 44 h; 340,000 tested, 3.4% active; Potency, µM (top dose mostly 41.8 µM), inactives show at the top dose activity change, negative = inhibition, actives largely listed as inhibitors; further: on the % scale 0 is the no-effect control and ±100 the full control effect
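Reporter virus HCVcc-Cre (~0.5 moi) infects cells exposed to compound; seeding density 1,000 cells/well with 4 h settling beforehand. Luminescence, 15 sec read, taken 44 h post-infection following a 15 min RT substrate incubation.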
SARS PLpro yeast – inhibitors of SARS-CoV papain-like protease in yeast; AID 485353; S. cerevisiae expressing SARS-CoV PLpro, growth rescue; Potency, µM (titrated, usually from 32.9 µM), for inactives: at the top dose activity, positive = growth rescue, hits mostly activators; 330,000 tested, 0.19% active; calls by dose curve; further: 0% is about no effect; nearly all actives have a fitted effect of over 55% in size
Pf growth 48h – inhibits P. falciparum growth in the first generation, 48 h | P. falciparum luciferase growth in erythrocytes, 48 h | Potency, µM (series often up to 28.7 µM), without a hit: at the highest dose activity change, negative = inhibition, usual class: inhibitors | 310,000 tested, 5.9% active; further: on the % scale 0 is the no-effect control and ±100 the full control effect
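In quantitative HTS format, infected erythrocytes bearing luciferase-reporter parasites were treated for a single generation at 37 C. Luminescence after adding detection reagent served as the growth measure.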
Active calls of the source: *; i = inactive; ? = inconclusive; nt = not tested or not shown; [ ] = dose if it differs, or a comment. Unless noted, the call rests on the fitted dose curve; in most records, active means well fitted curve in the direction sought with a large enough effect; inconclusive means small, poorly fitted or top-dose-only effect, or another doubt; inactive means no such curve, though single readings can be large; an effect the other way counts as inactive or inconclusive. Potency means the concentration at half of the fitted maximal effect.

SMILES | AMA1 RON2 block | NS1 function inh | Pf growth 96h | HCV inhibitor | SARS PLpro yeast | Pf growth 48h
COc1ccc(Nc2nc(-c3sc(C)nc3C)cs2)cc1 | -14.6% | -129.2% | 32.5% | 8.91µM* | -28.7% | 39.9%
CCCn1c(C2CCCN2c2nc(-c3cccc(Br)c3)cs2)nc2ccccc21 (stereo not given) | 11.4% | 25.5% | 1.85µM* | ? | 17.4% | ?
O=S(=O)(NNc1ncc(C(F)(F)F)cc1Cl)c1ccccc1 | 100.9% | nt | 71.6% | 11.8% | 19.0% | 23.6%
Cc1ccc(NC(=O)/C(=C\c2cccnc2)NC(=O)c2ccco2)cc1 | 0.7% | 8.0% | 3.29µM* | 16.1% | 16.4% | ?
Cc1cc(=O)oc2c1c(C)nn2-c1ccc(Br)cc1 | -1.9% | -3.3% | 2.94µM* | ? | 0.7% | -27.9%
CCCCc1ccc(NC(=O)CSc2nc(=O)n(CCN(C)C)c3c2CCC3)cc1 | 0.3% | nt | ? | ? | 0.6% | 11.7µM*
COc1ccc(-n2c(COc3ccc(Cl)cc3)nnc2SCc2ccc(C#N)cc2)cc1 | -7.7% | 8.7% | nt | ? | -3.9% | ?
Cc1ccccc1CN(C)CC(=O)NC(C)CCc1ccccc1 (stereo not given) | -5.1% | nt | -25.2% | -10.1% | -0.9% | -15.9%
Cn1c(Cl)c(/C=N/OC(=O)c2ccccc2Cl)c2ccccc21 | -3.6% | -3.1% | 74.9% | ? | -4.5% | 28.6%
CC1CC1C(=O)OCC(=O)NNC(=O)c1ccc([N+](=O)[O-])cc1 (stereo not given) | 25.6%[11.6 µM] | nt | -19.2% | 15.7% | 0.7% | -22.4%
Cc1nc2ccccc2c(=O)n1-c1ccccn1 | 0.0% | -19.6% | -6.7% | 29.0% | 1.8% | 0.0%
COc1ccc(S(=O)(=O)NC(=O)C2(C)CCN2C(=O)Cc2ccc(C(C)(C)C)cc2)cc1 (stereo not given) | -8.8% | nt | nt | nt | nt | nt
Cc1ccccc1N1CCN(C2CCCN(C(=O)CCN3CCCCC3=O)C2)CC1 (stereo not given) | 19.1% | 2.0% | ? | 19.0% | 0.9% | 6.6%
CCSc1nnc(NC(=O)CSc2nnc(CNC(=O)c3ccc(OC)c(OC)c3)o2)s1 | 50.4% | 18.3% | -25.7% | -2.4% | 14.5% | 8.6%
O=C(CN1CCOCC1)NNc1c2ccccc2nc2ccccc12 | 8.7% | 1.5% | ? | 8.91µM* | -1.3% | ?
CCCCC[C@@H]1C=C(C(=O)O)[C@H](c2ccc(CC)cc2)N1S(=O)(=O)c1ccc(C)cc1 | 15.0% | nt | nt | 28.8%[8.37 µM] | 0.4% | nt
CCCn1c(NCc2ccccc2NS(=O)(=O)c2ccc(C)cc2)nc2ccccc21 | -1.1% | 13.9% | 33.5% | ? | 2.0% | ?
O=C1c2ccccc2C(=O)c2c(Nc3ccc(CCO)cc3)ccc(O)c21 | 8.91µM* | 5.4% | ? | ? | -0.3% | ?
O=C(CN1C(=O)NC(c2ccccc2)(c2ccccc2)C1=O)N1CCN(c2ccc(F)cc2)CC1 | -10.5% | nt | ? | ? | -3.2% | 11.7µM*
Cc1cc(Nc2ccc(C(C)C)cc2)n2ncnc2n1 | 9.3% | 3.3% | 20.3% | -6.5% | -10.0% | 1.04µM*
CC/C(=N\N1CCCCCC1)c1c(O)n(-c2ccc(C)cc2)c(=O)[nH]c1=O | -10.7%[2.32 µM] | 2.5% | 2.08µM* | 4.4% | -14.4% | ?
CCc1cc2cc(C(=O)Nc3ccc(C)cc3)sc2s1 | -5.9% | 3.7%[9.22 µM] | 2.33µM* | -13.6% | 8.3% | ?
N#Cc1cccnc1N1CCN(C(=O)c2cccc3c2C(=O)c2ccc(Cl)cc2S3(=O)=O)CC1 | 7.1% | nt | ? | 12.6µM* | -19.0% | ?
c1csc(CNc2ncnc3sccc23)c1 | 3.3% | nt | nt | ? | nt | nt
O=C1COc2ccc(S(=O)(=O)N3CCN(c4cccc(Cl)c4)CC3)cc2N1 | 10.7% | 5.5% | 13.1µM* | -4.3% | 10.3% | 13.4%
Cn1c(CN2CCN(c3ccc(Cl)cc3)CC2)nc2ccccc21 | 6.7% | -65.1% | ? | -17.0% | 8.91µM* | -12.0%

Bioassay records as filed in PubChem BioAssay.
